Measurements as given in PubChem BioAssay (NCI).
“And” between values parts separate entries of the source, which are not always exact repeats. Equal entries are not always repeated. Compounds without any hit were thinned out: in the full panel of roughly 83,000, 20% have a hit.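 Single-concentration screen, 48 h exposure, 96-well plates. Endpoint: percent growth. Below 10 = active.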 The source made the active and inactive calls.

Each molecule was assayed on MDA-MB-468 breast (assay: NCI-60 one-dose screen, 48 h (100 = growth as untreated, 0 = no growth, -100 = all killed)). Settings: 10 µM unless noted.
For `O=C1C=C2C(=CCOC2O)O1` (stereo not given), the growth was -55.5% (active). `n1nc(-c2nonc2-c2nn[nH]n2)n[nH]1` was tested, and the growth was 101% (inactive). For `Cc1cc(N(CCCl)CCCl)ccc1/C=N\NC(=O)c1ccncc1`, the growth was -45.6% (active). For `CN1C(=O)C23CC4(C56CC78SSC(CO)(C(=O)N7C5Nc5ccccc56)N(C)C8=O)c5ccccc5NC4N2C(=O)C1(CO)SS3` (stereo not given), the growth was -81.7% (active). For `COC(=O)[C@H](Cc1c[nH]c2ccccc12)NC(=O)[C@@H](OC)[C@@H]1Cc2cc3cc(OC4CC(OC5CC(O)C(O)C(C)O5)C(O)C(C)O4)c(C)c(O)c3c(O)c2C(=O)[C@H]1OC1CC(OC2CC(OC3CC(C)(O)C(O)C(C)O3)C(O)C(C)O2)C(O)C(C)O1` (stereo not given in full), the growth was -48.8% (active). In the case of `O=C(O)CNC(=O)c1ccccc1`, the growth is reported as 122% (inactive). `CC(=O)O[C@@H]1CC[C@]2(C)[C@H]3CC[C@]4(C)C(=O)CC[C@H]4[C@@H]3C[C@@H]3SC(N)=N[C@@]32C1` was tested, and the growth was 29.6% (inactive). In the case of `O=C1N[C@@H]2[C@@H](O)[C@@H](O)[C@H](O)C[C@H]2c2cc3c(c(O)c21)OCO3`, the growth is reported as -45.8% (active). With `Cc1cc[c-]cc1.Fc1c[c-]c(-c2ccccn2)c(F)c1.N#CCC[PH+](CCC#N)c1ccccc1.[Pt+2]` the growth was 37% (inactive). In the case of `NC1CCc2cc(O)c(O)cc2C1` (stereo not given), the growth is reported as 66% (inactive). `O=C([O][Hg][CH2]C1OCCOC1[CH2][Hg][O]C(=O)c1ccccc1)c1ccccc1` (stereo not given) was tested, and the growth was -81.5% (active). In the case of `COc1ccc(/C=C\c2cc(OC)c(OC)c(OC)c2)c(NS(=O)(=O)c2ccc(Cl)cc2)c1O`, the growth is reported as 9.56% (active). For `Cc1c(C)c([N+](=O)[O-])c(C)c(C)c1[N+](=O)[O-]`, the growth was 95.2% (inactive). `N#C[Se]CCN1C(=O)C2C(C1=O)[C@H]1C=C[C@@H]2S1` (stereo not given in full) was tested, and the growth was -19.7% (active). With `Clc1ccc2nnnn2n1` the growth was 35.6% (inactive). `CC1(C)N=C(N)N=C(N)N1c1ccc(CCC(=O)Nc2cccc(S(=O)(=O)F)c2)cc1` was tested, and the growth was 28% (inactive). With `O=C1c2ccccc2C(=O)N1[N+](=O)[O-]` the growth was 89.2% (inactive). In the case of `O=[N+]([O-])/C=C/c1ccc(Cl)cc1[N+](=O)[O-]`, the growth is reported as -55.9% (active). In the case of `ClCc1ccc2ccccc2n1`, the growth is reported as 84.1% (inactive). For `O=S(=O)(Cl)c1ccccc1` (tested in a mixture with another compound), the growth was 98.6% (inactive). `CCCCOCCOP(=O)(OCCOCCCC)OCCOCCCC` was tested, and the growth was 91.5% (inactive). With `CC(=O)O[C@H]1C[C@@H]2OC3C=C(C)CCC3(C)[C@@]1(C)[C@@]21CO1` (stereo not given in full) the growth was -26.7% (active) and -40.4% (active). `CCOC(=O)[C@@H](C)C[C@H](Cc1ccccc1)NC(=O)c1csc([C@@H](C[C@H](C(C)C)N(C)C(=O)[C@@H](NC(=O)[C@H]2C[C@H](O)CCN2C)C(C)C)OC(C)=O)n1` was tested, and the growth was 21.8% (inactive). `O=S1(=O)OCCO1` was tested, and the growth was 98.2% (inactive). For `CCCC(=O)O[C@@H]1C[C@H]2C[C@@H](O[C@@H]3O[C@@H](C)[C@@H](O)[C@@H](O)[C@H]3OC)C[C@@H](C[C@@H](C)/C=C/C=C\C[C@@H]3O[C@@H](C[C@@H]3C)[C@@H](O)C[C@H]3C[C@@]1(O)C(=O)O3)O2`, the growth was -6.3% (active). In the case of `C/C(=N/OC(=O)N(C)C)c1ccc(Cl)c(Cl)c1`, the growth is reported as 120% (inactive). With `C=NCC#N` the growth was 105% (inactive) and 108% (inactive). In the case of `C=CCN1C(=O)C(CC)(CCC(C)C)C(=O)NC1=S` (stereo not given), the growth is reported as 102% (inactive). `O=C(CBr)OCCOC(=O)CBr` was tested, and the growth was 32.8% (inactive). With `NC(=O)c1cc([N+](=O)[O-])c(Cl)c([N+](=O)[O-])c1` the growth was 19.8% (inactive). In the case of `O=NN1CCCc2cccc(O)c21`, the growth is reported as 67.7% (inactive). `CC1=C(C)C(=O)O[C@@H]([C@](C)(O)[C@]2(O)CC[C@@]3(O)[C@@H]4C[C@H]5O[C@]56CC=CC(=O)[C@]6(C)[C@H]4CC[C@]23C)C1` was tested, and the growth was -26.3% (active). `NC1CN2CCC1CC2` (stereo not given) was tested, and the growth was 108% (inactive). `CCOC(=O)Nc1cc(Cl)c([N+](=O)[O-])c(NC(=O)OCC)n1` was tested, and the growth was 87.2% (inactive). In the case of `COC(=O)C1CC2c3ccccc3C1c1ccccc12` (stereo not given), the growth is reported as 93.1% (inactive). `COc1ccc(Nc2ccc([N+](=O)[O-])cc2[N+](=O)[O-])cc1CN(CCCl)CCCl` was tested, and the growth was 10.1% (inactive). For `COc1ccc(N(CC(=O)NCCC[Te]c2ccccc2)C(=O)c2ccccc2)cc1`, the growth was 97.2% (inactive). `COC(=O)[C@@]1(C)CC[C@]2(C)CC[C@]3(C)C4=CC(=O)c5c(cc(O)c(O)c5C)[C@]4(C)CC[C@@]3(C)[C@@H]2C1` was tested, and the growth was 30.1% (inactive). `C/C=C\C(=O)O[C@@H]1CC2O[C@@H]3C=C(C)C(=O)C[C@]3(C)[C@]1(C)[C@]21CO1` was tested, and the growth was -29.7% (active). `COC12CC3(C)C(C4=CC(=O)OC4)CCC3(O)C3CCC4=CC(=O)CCC4(CO1)C32` (stereo not given) was tested, and the growth was 101% (inactive).
